Data: PubChem BioAssay (NCI)
Compounds without any hit were thinned out: in the full panel of roughly 83,000, 20% have a hit.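 Single-concentration screen, 48 h exposure, 96-well plates. Endpoint: percent growth. Below 10 = active.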 Active and inactive are the calls of the source.

Key:
Test in all cases: NCI-60 one-dose screen, 48 h (100 = growth as untreated, 0 = no growth, -100 = all killed)
Conditions in all cases: 10 µM unless noted
NCI-H23 lung = tested on: NCI-H23 lung
NCI-H226 lung = tested on: NCI-H226 lung
NCI-H322M lung = tested on: NCI-H322M lung
HOP-62 NSCLC = tested on: HOP-62 NSCLC
NCI-H460 lung = tested on: NCI-H460 lung
HOP-92 NSCLC = tested on: HOP-92 NSCLC
NCI-H522 lung = tested on: NCI-H522 lung
A549/ATCC NSCLC = tested on: A549/ATCC NSCLC
786-0 renal = tested on: 786-0 renal
COLO 205 colon = tested on: COLO 205 colon
DU-145 prostate = tested on: DU-145 prostate
K-562 leukemia = tested on: K-562 leukemia
MALME-3M melanoma = tested on: MALME-3M melanoma
MDA-MB-231 breast = tested on: MDA-MB-231 breast
RXF 393 renal = tested on: RXF 393 renal
SF-268 CNS = tested on: SF-268 CNS
SF-295 CNS = tested on: SF-295 CNS
SF-539 CNS = tested on: SF-539 CNS
UACC-257 melanoma = tested on: UACC-257 melanoma
M14 melanoma = tested on: M14 melanoma

Measured: growth

CCOC(=O)C(=Cc1ccc(-c2ccccc2)cc1)C(=O)OCC
inactive: NCI-H23 lung 38.6% | NCI-H226 lung 46.5% | NCI-H322M lung 78.4% | HOP-62 NSCLC 73.7% | NCI-H460 lung 78% | HOP-92 NSCLC 63.2% | NCI-H522 lung 26% | A549/ATCC NSCLC 49.6% | 786-0 renal 43.1% | COLO 205 colon 55.6% | DU-145 prostate 36.6% | K-562 leukemia 20% | MALME-3M melanoma 70.6% | MDA-MB-231 breast 53.3% | RXF 393 renal 43% | SF-268 CNS 37.5% | SF-295 CNS 52.5% | SF-539 CNS 21.4% | UACC-257 melanoma 44.4% | M14 melanoma 42.5%

O=C1c2ccccc2C(=O)c2c1c(C(=O)NCc1ccccc1)c1ccccn21
inactive: NCI-H23 lung 101% | NCI-H226 lung 100% | NCI-H322M lung 99.4% | HOP-62 NSCLC 94.4% | NCI-H460 lung 107% | HOP-92 NSCLC 91.7% | NCI-H522 lung 73.4% | A549/ATCC NSCLC 76.8% | 786-0 renal 94.5% | COLO 205 colon 108% | DU-145 prostate 104% | K-562 leukemia 84.5% | MALME-3M melanoma 108% | MDA-MB-231 breast 96.8% | RXF 393 renal 104% | SF-268 CNS 104% | SF-295 CNS 98.1% | SF-539 CNS 104% | UACC-257 melanoma 90.2% | M14 melanoma 105%

N=C(N)c1ccc(-c2ccc(-c3ccccc3)s2)cc1
active: NCI-H460 lung -16.6% | NCI-H522 lung -26.5% | COLO 205 colon -42.9% | K-562 leukemia 1.35%
inactive: NCI-H23 lung 85.5% | NCI-H226 lung 103% | NCI-H322M lung 49.2% | HOP-62 NSCLC 74.6% | HOP-92 NSCLC 73.2% | A549/ATCC NSCLC 60.1% | 786-0 renal 78.8% | DU-145 prostate 29.5% | MALME-3M melanoma 97.2% | MDA-MB-231 breast 10.3% | RXF 393 renal 78.7% | SF-268 CNS 76.4% | SF-295 CNS 40.6% | SF-539 CNS 78.5% | UACC-257 melanoma 103% | M14 melanoma 81.1%

COc1cc(NC(=O)c2cncnc2Nc2ccc3c(ccn3Cc3ccccn3)c2)cc(OC)c1
inactive: NCI-H23 lung 68.6% | NCI-H226 lung 76.1% | NCI-H322M lung 76.4% | HOP-62 NSCLC 43.9% | NCI-H460 lung 20.5% | HOP-92 NSCLC 54.2% | NCI-H522 lung 38.9% | A549/ATCC NSCLC 53.9% | 786-0 renal 49.4% | COLO 205 colon 44.9% | DU-145 prostate 65.4% | K-562 leukemia 17.1% | MALME-3M melanoma 44.7% | MDA-MB-231 breast 50.6% | RXF 393 renal 42% | SF-268 CNS 63.1% | SF-295 CNS 35% | SF-539 CNS 48.2% | UACC-257 melanoma 68% | M14 melanoma 36.5%

CCN1C(=O)N(CC)C2C1NN=c1s/c(=C\c3cnc(C)n3C)c(=O)n12 (stereo not given)
inactive: NCI-H23 lung 38.1% | NCI-H226 lung 53.3% | NCI-H322M lung 29.6% | HOP-62 NSCLC 34.4% | HOP-92 NSCLC 43% | A549/ATCC NSCLC 15.8% | 786-0 renal 28.4% | COLO 205 colon 14.5% | K-562 leukemia 15.5% | MALME-3M melanoma 29.8% | MDA-MB-231 breast 43.8% | SF-268 CNS 51.9% | UACC-257 melanoma 29.7%
active: NCI-H460 lung 4.44% | NCI-H522 lung -14.4% | DU-145 prostate 5.42% | RXF 393 renal -29.3% | SF-295 CNS 9.05% | SF-539 CNS -20.2% | M14 melanoma 4.96%

CCN(CC)CCCOc1ccc2ncnc(Nc3ccc(Oc4cccc(C(F)(F)F)c4)c(Cl)c3)c2c1
active: NCI-H460 lung -87.7% | NCI-H522 lung -2.46% | A549/ATCC NSCLC 5.61% | 786-0 renal -83.9% | COLO 205 colon -36.7% | DU-145 prostate 3.42% | K-562 leukemia -28.6% | MALME-3M melanoma -76.2% | MDA-MB-231 breast -42.2% | RXF 393 renal -64.9% | SF-295 CNS -61.7% | SF-539 CNS -87.5% | UACC-257 melanoma -60.5% | M14 melanoma -72%
inactive: NCI-H23 lung 15.4% | NCI-H226 lung 73.1% | NCI-H322M lung 16% | HOP-62 NSCLC 13.6% | HOP-92 NSCLC 27.3% | SF-268 CNS 35.1%

COc1cc(OC)c2sc(-c3ccc(-n4cncc4-c4cc(OC)c(OC)c(OC)c4)cc3)nc2c1
inactive: NCI-H23 lung 54.5% | NCI-H226 lung 52.7% | NCI-H322M lung 86.8% | HOP-62 NSCLC 79.6% | NCI-H460 lung 46.2% | HOP-92 NSCLC 14.8% | NCI-H522 lung 43.2% | A549/ATCC NSCLC 50.9% | 786-0 renal 67.2% | COLO 205 colon 44.5% | DU-145 prostate 78.3% | K-562 leukemia 45.7% | MALME-3M melanoma 61.7% | MDA-MB-231 breast 54.4% | SF-268 CNS 61% | SF-295 CNS 60.6% | SF-539 CNS 62.1% | UACC-257 melanoma 59.8% | M14 melanoma 69%
active: RXF 393 renal 4.25%

CC(C)CCN(CCC(C)C)CC(O)c1cc2c(c3ccccc13)CCCC2 (stereo not given)
inactive: NCI-H23 lung 56.6% | NCI-H226 lung 70.2% | NCI-H322M lung 81.4% | HOP-62 NSCLC 85.6% | NCI-H460 lung 75.3% | HOP-92 NSCLC 40.2% | NCI-H522 lung 56.7% | A549/ATCC NSCLC 73.3% | 786-0 renal 88.8% | COLO 205 colon 60.5% | DU-145 prostate 60.8% | K-562 leukemia 43.5% | MALME-3M melanoma 94.3% | MDA-MB-231 breast 37.7% | RXF 393 renal 62.1% | SF-268 CNS 71.9% | SF-295 CNS 76.5% | SF-539 CNS 82.1% | UACC-257 melanoma 99.4% | M14 melanoma 89.3%
